PubChem BioAssay AID588397 (National Center for Advancing Translational Sciences (NCATS), 2011)
Where “and” joins values, the source holds several entries; their conditions need not be identical. Identical values can stand only once. Hit rate of the full screen: of about 1,300 compounds, about 1,000 (77%) were called active. Inconclusive results (about 7%) are left out. The call rests on the fitted dose curve; in most records, active means well fitted inhibition curve with a large enough effect; inconclusive means small, poorly fitted or top-dose-only effect; inactive means no such curve, though single readings can be large or run the other way. So high a share suggests a set chosen from earlier hits. This is one part of the list.

Experiment: qHTS of small molecules that selectively kill Giardia lamblia: Hit Validation.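 Further: viability measured as ATP content by luminescence so killing lowers signal; trophozoites exposed to compounds for 48 h anaerobically at 37 °C; nearly all actives have a fitted effect of over 65% in size.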
Details: Giardia lamblia trophozoite viability, dose-response; series mostly up to 38.3 µM
How it was run: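 Media and compound were dispensed first, then trophozoites at 100 cells/well; plates sat 48 hrs at 37 deg C without oxygen before ATP luminescence reagent was added and read after 15-30 min at room temperature.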
Potency means the concentration at half of the fitted maximal effect.

Row | Compound | Potency
1 | CC(C)(C)c1ccc2c(c1)OC(C(=O)N/N=C/c1ccc([N+](=O)[O-])o1)CO2 (centres undefined) | 0.818 µM (active)
2 | Cc1ccccc1NC(=O)c1ccc([N+](=O)[O-])o1 | 1.83 µM (active)
3 | O=C(N/N=C/c1ccc([N+](=O)[O-])s1)c1cccnc1 | 2.31 µM (active)
4 | COC(=O)c1sc(NC(=O)c2ccc(OC)cc2OC)nc1C | 0.365 µM (active)
5 | O=C(c1ccc([N+](=O)[O-])o1)N1CCc2ccccc21 | 1.3 µM (active)
6 | O=C(Cn1cnc2c(OCc3ccccc3)ncnc21)NCCCc1ccccc1 | inactive
7 | O=C(Nc1ccc2c(c1)nc1n2CCSC1)c1ccco1 | 4.6 µM (active)
8 | CC(=O)NC(Cc1ccccc1)C(=O)NC1CCN(c2ncccc2[N+](=O)[O-])CC1 (centres undefined) | 1.63 µM (active)
9 | COc1ccc(C2CC(c3ccccc3)Nc3ncnn32)cc1 (centres undefined) | inactive
10 | CCOC(=O)C1=C(C)N=c2s/c(=C/c3cccc([N+](=O)[O-])c3O)c(=O)n2C1c1cc(OC)c(OC)c(OC)c1 (centres undefined) | 2.9 µM (active)
11 | O=C(Nc1ncc([N+](=O)[O-])s1)c1cccs1 | 460 nM (active) and 729 nM (active)
12 | O=[N+]([O-])c1ccc2nc(CO)[nH]c2c1 | 2.31 µM (active)
13 | NC(=O)C1CCN(c2cc(Cl)ccc2[N+](=O)[O-])CC1 | 8.18 µM (active)
14 | CCc1cccc(N=c2c([N+](=O)[O-])nn(-c3ccc(Cl)cc3)n2O)c1 | 1.45 µM (active)
15 | C=CCn1c(C)cc(C(=O)COc2ccc(C)nc2[N+](=O)[O-])c1C | 0.46 µM (active)
16 | CC(=O)c1c(C)[nH]c(C(=O)OCC(=O)Nc2cc(Cl)ccc2[N+](=O)[O-])c1C | 2.31 µM (active)
17 | Cc1ccc(NC(=O)c2ccc([N+](=O)[O-])o2)c(C)c1 | 1.3 µM (active)
18 | O=[N+]([O-])c1ccc(N=NN(CCO)CCO)cc1 | 3.26 µM (active)
19 | O=C(c1ccc([N+](=O)[O-])o1)N1CCc2ccccc2C1 | 2.9 µM (active)
20 | Cc1noc(/C=C/c2cccnc2)c1[N+](=O)[O-] | 8.18 µM (active)
21 | O=C(N/N=C/c1ccc([N+](=O)[O-])o1)C(O)c1ccccc1 (centres undefined) | 4.1 µM (active)
22 | CC(=O)CSc1ccc(-c2nc3ccccc3[nH]2)cn1 | 1.45 µM (active)

Row | Compound | Potency
23 | Cc1ccc(-n2nnnc2CNC(=O)c2ccc([N+](=O)[O-])o2)cc1C | 0.918 µM (active)
24 | CCC1=C(OC(=O)N(CC)CC)N2C(=O)OC(=NCC(=O)OC)[C@]2(C)[C@H]2C1=CC[C@H]1C(=O)N(CC)C(=O)[C@H]12 | inactive
25 | O=C(Nc1nnc(SCC(=O)N2CCOCC2)s1)c1ccccc1Cl | 5.79 µM (active)
26 | CN=c1c([N+](=O)[O-])nn(-c2ccc3c(c2)OCCO3)n1O | 4.1 µM (active)
27 | Cc1cc(C)cc(N=c2c([N+](=O)[O-])nn(-c3ccc(Cl)cc3)n2O)c1 | 1.3 µM (active)
28 | CC(=O)NC(Cc1ccccc1F)C(=O)NC1CCN(c2ncccc2[N+](=O)[O-])CC1 (centres undefined) | 2.31 µM (active)
29 | NC(=O)CCCn1c(C(=O)c2ccc(Cl)cc2)c2ccc([N+](=O)[O-])cc2[n+]1[O-] | 1.16 µM (active)
30 | COc1cc(C2C(C(=O)c3ccc(C)o3)=C(O)C(=O)N2c2cc(C)on2)ccc1OCc1ccccc1 (centres undefined) | inactive
31 | COc1cccc(-c2cc3nc4c(c(NCC(C)(C)CN(C)C)n3n2)CCCC4)c1 | 0.579 µM (active)
32 | COc1cc2nc(N3CCN(C)CC3)nc(NC(C)C)c2cc1OC | 0.918 µM (active)
33 | O=[N+]([O-])c1ccc(COn2nnc3ccccc32)cc1 | 1.63 µM (active)
34 | c1ccc2cc3c(NCCN4CCOCC4)ccnc3cc2c1 | 1.83 µM (active)
35 | O=C(N/N=C/c1ccc([N+](=O)[O-])o1)c1cc2ccccc2o1 | 0.516 µM (active)
36 | COC(=O)c1c(NC(=O)c2ccc([N+](=O)[O-])o2)sc2c1CCN(C(C)C)C2 | 0.818 µM (active)
37 | O=C(Cc1c(F)cccc1Cl)Nc1ncc([N+](=O)[O-])s1 | 0.206 µM (active)
38 | O=C(Nc1ccc2oc(-c3cccnc3)nc2c1)c1ccc([N+](=O)[O-])o1 | 0.918 µM (active)
39 | CC1=C(C(=O)Nc2ccc(CC(=O)NCc3ccc(OC(C)C)cc3)cc2)SCCO1 | 4.1 µM (active)
40 | O=c1c2ccccc2sc2ccc(C#CC3(O)CCCCC3)cc12 | 0.65 µM (active)
41 | Cc1nc([N+](=O)[O-])cn1-c1nc2ccccn2c1[N+](=O)[O-] | 1.83 µM (active)
42 | COc1ccc2cc(-c3cc(C(=O)OCC(=O)Nc4c(C)n(C)n(-c5ccccc5)c4=O)c4ccccc4n3)ccc2c1 | 0.41 µM (active)
43 | CCOC(=O)N1C(C)CN(/[N+]([O-])=N/Oc2ccc([N+](=O)[O-])cc2[N+](=O)[O-])CC1C (centres undefined) | 5.79 µM (active)
44 | Cc1nn(CCCC(=O)Nc2c(F)cc(F)cc2Br)c(C)c1[N+](=O)[O-] | inactive

Row | Compound | Potency
45 | Cn1c([N+](=O)[O-])cnc1COC(N)=O | 1.16 µM (active)
46 | O=C(COc1cccnc1[N+](=O)[O-])NCCc1ccc(Cl)cc1 | 3.65 µM (active)
47 | O=C(CCS(=O)(=O)Cc1ccccc1)Nc1ncc([N+](=O)[O-])s1 | 0.65 µM (active)
48 | N#Cc1ccc(-c2c(-c3ccccc3)ncc3cc(F)ccc23)cc1 | inactive
49 | CCCSc1nc2c(c(=O)n1CC)SC(C)C2 (centres undefined) | inactive
50 | Cc1cnc([N+](=O)[O-])n1CCOC(=O)NC(=O)c1ccccc1 | 0.918 µM (active)
51 | COc1ccc2c3n([n+]([O-])c2c1)CCN=C3c1ccc(Cl)cc1 | 0.579 µM (active)
52 | COCc1nnc(NC(=O)c2ccc(Cl)cc2[N+](=O)[O-])s1 | 2.59 µM (active)
53 | C=Cc1ccc(CN2CCCN(Cc3ccc(F)cc3)S2(=O)=O)cc1 | inactive
54 | CCC(=O)Nc1nc(-c2cc([N+](=O)[O-])cs2)cs1 | 1.3 µM (active)
55 | Cn1c(=O)c(=O)n(C)c2cc([N+](=O)[O-])c(N3CCOCC3)cc21 | 4.1 µM (active)
56 | CC(NC(=O)C12CC3CC(CC(C3)C1)C2)C(=O)NN=Cc1ccc([N+](=O)[O-])o1 (centres undefined) | 1.83 µM (active)
57 | CC1CCCN(C(=O)c2ccc([N+](=O)[O-])o2)C1 (centres undefined) | 5.16 µM (active)
58 | O=C(Nc1ncc([N+](=O)[O-])s1)c1cccc([N+](=O)[O-])c1 | 0.29 µM (active)
59 | CC(C)Cn1c(=S)[nH]c2cc(C(=O)NCc3ccccc3F)ccc2c1=O | inactive
60 | [O-][n+]1c2ccccc2c2n1CCN=C2c1ccc(Cl)cc1 | 0.29 µM (active)
61 | COc1ccc(-c2ccc([C@H]3[C@@H]4C=CCC[C@@]4(C)C(=O)N3Cc3ccccc3)c(F)c2)cc1OC | inactive
62 | Cc1ccc(CNC(=O)c2cc(-c3ccccc3C)n(CC3CC(c4cccc([N+](=O)[O-])c4)=NO3)n2)cc1 (centres undefined) | 2.9 µM (active)
63 | O=C(CC12CC3CC(CC(C3)C1)C2)N/N=C/c1ccc([N+](=O)[O-])o1 | 0.918 µM (active)
64 | C[C@@H]1[C@H]2[C@@H](O[C@@H]3O[C@H](CO)[C@@H](O)[C@H](O)[C@H]3O)OC=C(C(=O)O)[C@H]2C[C@@H]1O | inactive
